The structures appear in SMILES notation. Inconclusive results are not listed. Where a call stands in place of a potency, no number is given. Unmarked numbers belong to inactive results. Active and inactive are the calls of the source. The call rests on the fitted dose curve; in most records, active means well fitted activation curve with a large enough effect in the signal ratio in the repeat runs (not every such curve was filed as active); inconclusive means weak or mixed curves; inactive means flat fitted curve, though single readings scatter; the % refers to the signal ratio.

Experimental findings from PubChem BioAssay (Tox21) are described below.

This experiment can be described thus: qHTS assay to identify small molecule agonists of the TGF-beta/Smad signaling pathway (AID 1346859). As to conditions: SBE-bla HEK293T, TGF-beta/Smad beta-lactamase reporter, 5 h; series mostly up to 76.8 µM. The text has this:
U.S. Tox21 Program National Center for Advancing Translational Sciences [NCATS] NIH Chemical Genomics Center [NCGC] U.S. Environmental Protection Agency [EPA] National Institutes of Environmental Health Sciences [NIEHS] National Toxicology Program [NTP] U.S. Food and Drug Administration [FDA] Tox21 Assay Overview: Transforming growth factor beta (TGF-beta) superfamily consists of a large number of structurally related dimeric proteins that act as hormones or local mediators in regulating a wide range of biological functions. This superfamily includes TGF-betas themselves, the bone morphogenetic proteins (BMPs) and the activins. These ligands induce oligomerization of serine/threonine receptor kinases and phosphorylate the cytoplasmic signaling molecules of Smad protein family. CellSensor SBE-bla HEK 293T cell line (Life Technologies, Carlsbad, CA), responsive to TGF-beta was used to screen Tox21 10K compound library for identification of agonists/antagonists of the Smad signaling pathway. This cell line contains a beta-lactamase reporter gene under control of the Smad binding element (SBE) stably integrated into HEK 293T cells.
Tox21 Assay Protocol Summary: SBE-bla HEK 293T cells were dispensed at 4,000/well in 6 uL of assay medium into black wall/clear-bottom 1536-well plates using a Multidrop Combi (ThermoFisher Scientific, Waltham, MA) dispenser. After the assay plates were incubated at 37 C and 5% CO2 for an overnight, 23 nL of compounds dissolved in DMSO, positive controls or DMSO only was transferred to the assay plate by a Pintool station (Kalypsys, San Diego, CA). The assay plates were incubated at 37 C and 5% CO2 for 5 hr. One uL of LiveBLAzer B/G FRET substrate (Life Technologies) was added using a Flying Reagent Dispenser (Aurora Discovery, San Diego, CA) and the plates were incubated at room temperature for 2 hr. Fluorescence intensity (405 nm excitation, 460 nm and 530 nm emissions) was measured using an Envision plate reader (PerkinElmer, Shelton, CT).
(Quantitative high-throughput screening tests each substance at several concentrations.)
For `CC(=O)OC(C)C[N+](C)(C)C` (stereo not given), the Potency entry was “inactive”.

Take `O=C(Nc1ccc(C(=O)O)c(O)c1)c1ccccc1`: the Potency result is “inactive”.

On to `C1=CCC2CC=CC2C1` (stereo not given), for which the Potency result is “inactive”.

Take `CCCCCCOC(=O)CCCCC`: the Potency entry is “inactive”.

In the case of `COC(C)(C)OC`, the Potency result was “inactive”.

Consider `O=C1[C@@H]2[C@H]3CC[C@H](C3)[C@@H]2C(=O)N1CCCCN1CCN(c2ncccn2)CC1`, for which the Potency entry is “inactive”.

On to `COc1ccc(N)c([N+](=O)[O-])c1`, for which the Potency result was “inactive”.

For the molecule `C=CC(=O)O`, the Potency result is “inactive”.

As for `CC[C@H]1OC(=O)[C@H](C)[C@@H](O[C@H]2C[C@@](C)(OC)[C@@H](O)[C@H](C)O2)[C@H](C)[C@@H](O[C@@H]2O[C@H](C)C[C@H](N(C)C)[C@H]2O)[C@](C)(O)C[C@@H](C)/C(=N\OCOCCOC)[C@H](C)[C@@H](O)[C@]1(C)O`, the Potency entry was “inactive”.

As for `COc1cc(NCc2ccc3nc(N)nc(N)c3c2C)cc(OC)c1OC`, the Potency entry was “inactive”.

As to `CCOc1ncc(F)c(=O)[nH]1`, the Potency entry is “inactive”.

On to `C=C(C)C(=O)OCCC(F)(F)C(F)(F)C(F)(F)C(F)(F)C(F)(F)C(F)(F)F`, for which the Potency result was “inactive”.

With `CC(C)(O)CCc1ccccc1`, the Potency entry was “inactive”.

As to `Nc1ccc(S(=O)(=O)NCc2ccccc2)cc1`, the Potency result is “inactive”.

`Cc1ccc2c(c1)CCCN2`: the Potency result was “inactive”.

Take `CSSc1ccoc1C`: the Potency result is “inactive”.

For the molecule `CNC1CCCN(c2c(F)cc3c(=O)c(C(=O)O)cn(C4CC4)c3c2OC)C1` (stereo not given), the Potency result was “inactive”.

As to `O=P(O)(O)Oc1ccccc1`, the Potency entry was “inactive”.

For `CC(=O)OCC(C)C`, the Potency result was “inactive”.

Turning to `CSCC[C@H](NC(=O)[C@H](Cc1c[nH]c2ccccc12)NC(=O)CCNC(=O)OC(C)(C)C)C(=O)N[C@@H](CC(=O)O)C(=O)N[C@@H](Cc1ccccc1)C(N)=O`, the Potency result is “inactive”.

For the molecule `CC(C)(C)S`, the Potency entry is “inactive”.

For `Cc1ccc(N(CCO)CCO)cc1`, the Potency entry is “inactive”.

In the case of `CC(=O)C(C)=O`, the Potency entry was “inactive”.

As to `ClC1=C(Cl)C1(Cl)Cl`, the Potency entry was “inactive”.

With `CCCCCC`, the Potency entry was “inactive”.

With `COc1ccc(C)cc1`, the Potency result is “inactive”.

Consider `CCN(CC)CCNC(=O)c1cc(Cl)c(N)cc1OC`, for which the Potency result was “inactive”.

With `CC[C@H]1OC(=O)[C@H](C)[C@@H](O[C@H]2C[C@@](C)(OC)[C@@H](O)[C@H](C)O2)[C@H](C)[C@@H](O[C@@H]2O[C@H](C)C[C@H](N(C)C)[C@H]2O)[C@](C)(O)C[C@@H](C)C(=O)[C@H](C)[C@@H](O)[C@]1(C)O`, the Potency result is “inactive”.

Take `CCCCOCCOC(=O)c1cccnc1`: the Potency result is “inactive”.

For the molecule `O=C(C(=O)c1ccco1)c1ccco1`, the Potency entry is “inactive”.

`CN=C(N)NC(=O)Nc1c(C)cccc1C`: the Potency entry was “inactive”.

On to `CC(CCc1ccc(O)cc1)NCCc1ccc(O)c(O)c1` (stereo not given), for which the Potency result was “inactive”.

As for `CC1=CC[C@@H]2C[C@H]1C2(C)C`, the activation is 0.129% [at 15.8 µM].

In the case of `C=Cc1ccc(OC(C)=O)cc1`, the Potency result was “inactive”.

As for `COc1ccc(-c2cc(=S)ss2)cc1`, the Potency entry is “inactive”.

As to `Nc1ccc(NC(=O)c2ccc(N)cc2)cc1`, the Potency entry is “inactive”.

Regarding `OCC(CO)n1cnc(-c2ccc(F)cc2)c1-c1ccnc(Oc2ccccc2)n1`, the Potency result was “inactive”.

In the case of `CC/C=C\C/C=C\C/C=C\CCCCCCCC(=O)OCC`, the Potency result is “inactive”.

On to `COc1ccc(/C=C/C(=O)c2ccc(OC)cc2OC)cc1`, for which the Potency result was “inactive”.

For the molecule `COc1cc(S(=O)(=O)Nc2ccccc2)c(OC)cc1N`, the Potency entry is “inactive”.
